The nature of experiment [1]: qHTS assay to identify small molecule agonists of the sonic hedgehog signaling (Shh) pathway (AID 1259368).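 Further: NIH/3T3-derived 3T3Gli1-Luc cells carrying a stable Gli1-driven firefly luciferase reporter; series mostly up to about 92 µM; nearly all actives have a fitted effect of over 15% in size.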 In a few lines: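 NIH/3T3-derived 3T3Gli1-Luc cells with stably integrated Gli1-driven firefly luciferase, 2,000 cells/well, compounds added after 4 hr. Incubated 24 hr at 37C, 5% CO2; luminescence read after 30 min with luciferase reagent at room temperature.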
A general note: Quantitative high-throughput screening tests each substance at several concentrations.

Experiment [2] can be described thus: qHTS assay to identify small molecule antagonists of the sonic hedgehog signaling (Shh) pathway (AID 1259369). Further: nearly all actives have a fitted effect of over 45% in size. Further: potency means the concentration at half of the fitted maximal effect. The essentials:
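NIH/3T3-derived Gli1-Luc reporter cells plated 4 h, dosed with compound, then stimulated with conditioned medium for 24 h at 37 C. Firefly luciferase luminescence read after 30 min with detection reagent at room temperature.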

Experiment [3] addresses Estrogen receptor beta (Homo sapiens) (UniProt Q92731). Briefly: qHTS assay to identify small molecule agonists of the estrogen receptor beta (ER-beta) signaling pathway (AID 1259377; active means well fitted activation curve with a large enough effect in the signal ratio in the repeat runs, not every such curve was filed as active; the % refers to the signal ratio). In a few lines: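 Measured by fluorescence intensity from a B/G FRET beta-lactamase substrate (2 h, room temperature) in ER-beta-UAS-bla HEK293T cells treated with DMSO-dissolved compounds for 16 hr at 37C and 5% CO2.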

The target is the same in experiment [4]. Briefly: qHTS assay to identify small molecule antagonists of the estrogen receptor beta (ER-beta) signaling pathway (AID 1259378; active means well fitted inhibition curve with a large enough effect in the signal ratio in the repeat runs, not every such curve was filed as active; the % refers to the signal ratio). The essentials: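 ER-beta-UAS-bla HEK293T (GripTite) cells in 2% charcoal-stripped FBS medium were preincubated 6 hr at 37C, dosed with compound, then stimulated with 1 nM E2 (final) for 16 hr; beta-lactamase reporter read by B/G FRET fluorescence after 2 hr substrate loading.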

A short description of experiment [5]: qHTS assay to identify small molecule agonists of the androgen receptor (AR) signaling pathway in the presence of an antagonist - cell viability counter screen (AID 1259379; active means well fitted curve in the direction sought with a large enough effect in the repeat runs; an effect the other way counts as inactive or inconclusive;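 further: MDA-kb2 human breast cancer cells carrying an MMTV luciferase reporter; series mostly up to about 92 µM; nearly all actives have a fitted effect of over 25% in size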). The essentials: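 MDA-kb2 cells (MMTV-luciferase, AR/GR), 3,000/well, 5 h attachment, then 3.0 µM nilutamide (final) and compounds at 15 concentrations. Viability by CellTiter-Fluor fluorescence after 16 h at 37 °C, 0% CO2, in the reporter wells.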

Experiment [6] is described as follows: qHTS assay to identify small molecule agonists of the estrogen receptor beta (ER-beta) signaling pathway - cell viability counter screen (AID 1259380; active means well fitted curve in the direction sought with a large enough effect in the repeat runs; an effect the other way counts as inactive or inconclusive; further: nearly all actives have a fitted effect of over 30% in size; further: potency means the concentration at half of the fitted maximal effect). The essentials:
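ER-beta-UAS-bla HEK293T cells in medium with 2% charcoal-stripped FBS, pre-incubated 6 hr, then treated 16 hr at 37C. Cytotoxicity read in the same wells by CellTiter-Glo luminescence after 30 min at room temperature.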

Experiment [7] concerns the target Androgen receptor (Homo sapiens) (UniProt P10275). Put plainly: qHTS assay to identify small molecule agonists of the androgen receptor (AR) signaling pathway in the presence of an antagonist (AID 1259381). Further: nearly all actives have a fitted effect of over 15% in size. In a few lines:
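MDA-kb2 cells carrying MMTV-luciferase (AR/GR responsive), 3,000 cells/well, co-treated with 3.0 uM nilutamide final. Compounds at 15 concentrations, 16 hr at 37C without CO2. Luciferase luminescence read after 30 min with ONE-Glo.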

Experiment [8] can be described thus: qHTS assay to identify small molecule antagonists of the estrogen receptor beta (ER-beta) signaling pathway - cell viability counter screen (AID 1259382; active means well fitted curve in the direction sought with a large enough effect in the repeat runs; an effect the other way counts as inactive or inconclusive; further: series mostly up to about 92 µM; nearly all actives have a fitted effect of over 55% in size). In a few lines: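 ER-beta-UAS-bla HEK293T cells in 2% charcoal-stripped FBS medium, treated with compound plus 1 nM 17-beta-estradiol for 16 h at 37C. Viability read by CellTiter-Glo luminescence after 30 min at room temperature in the same wells.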

Experiment [9] in a line: qHTS assay to identify small molecule agonists or antagonists of the thyroid stimulating hormone receptor (TSHR) signaling pathway - wild type cell line counter screen (AID 1259384). Further: potency means the concentration at half of the fitted maximal effect. The essentials:
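Wild-type HEK293 cells were plated 18 h at 37 C/5% CO2, pin-dosed with compound plus Ro20-1724 medium, held 30 min at room temperature, then given cAMP-d2 and anti-cAMP-cryptate; fluorescence was read after 1 h. Fifteen concentrations, triplicate.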

The target in experiment [10] is Estrogen receptor (Homo sapiens) (UniProt P03372). Briefly: qHTS assay to identify small molecule agonists of the estrogen receptor alpha (ER-alpha) signaling pathway in the presence of an antagonist (AID 1259383). Further: top concentration of the series differs between compounds; nearly all actives have a fitted effect of over 15% in size. The essentials: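 VM7Luc4E2 cells express endogenous full-length ER-alpha with an ERE-luciferase reporter and were hormone-deprived for 5 days. Compounds at 15 concentrations were added with 10.0nM ICI-182,780 for 22hr at 37C. Luminescence was read with ONE-Glo.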
Estrogen receptor (Homo sapiens), sequence (P03372 whole entry, looked up): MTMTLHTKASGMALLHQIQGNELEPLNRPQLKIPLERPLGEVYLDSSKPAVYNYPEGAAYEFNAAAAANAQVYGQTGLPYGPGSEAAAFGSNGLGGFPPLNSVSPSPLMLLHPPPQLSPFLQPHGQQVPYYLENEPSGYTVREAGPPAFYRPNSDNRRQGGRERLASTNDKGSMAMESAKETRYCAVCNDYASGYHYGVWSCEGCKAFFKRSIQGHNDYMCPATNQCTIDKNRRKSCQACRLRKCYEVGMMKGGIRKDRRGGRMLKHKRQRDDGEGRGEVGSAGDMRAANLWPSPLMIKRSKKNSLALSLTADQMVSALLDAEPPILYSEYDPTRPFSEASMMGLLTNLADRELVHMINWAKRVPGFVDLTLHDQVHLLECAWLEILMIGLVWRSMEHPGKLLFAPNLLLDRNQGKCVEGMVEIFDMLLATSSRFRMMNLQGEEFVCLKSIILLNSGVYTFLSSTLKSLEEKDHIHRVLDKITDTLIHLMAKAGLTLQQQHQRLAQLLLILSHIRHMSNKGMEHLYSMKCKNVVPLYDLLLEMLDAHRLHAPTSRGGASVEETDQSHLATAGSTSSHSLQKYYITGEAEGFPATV

Molecules are shown by their SMILES. Several values for one entry are separate records, joined by “and”; a condition that tells them apart may be missing. Equal entries are not always repeated. Records with an inconclusive call do not appear. The source holds several records for some structures; these can differ, active in one and inactive in another. Activity calls are given as the source filed them. Unless noted, the call rests on the fitted dose curve.

Androgen receptor (Homo sapiens), sequence (P10275 whole entry, looked up): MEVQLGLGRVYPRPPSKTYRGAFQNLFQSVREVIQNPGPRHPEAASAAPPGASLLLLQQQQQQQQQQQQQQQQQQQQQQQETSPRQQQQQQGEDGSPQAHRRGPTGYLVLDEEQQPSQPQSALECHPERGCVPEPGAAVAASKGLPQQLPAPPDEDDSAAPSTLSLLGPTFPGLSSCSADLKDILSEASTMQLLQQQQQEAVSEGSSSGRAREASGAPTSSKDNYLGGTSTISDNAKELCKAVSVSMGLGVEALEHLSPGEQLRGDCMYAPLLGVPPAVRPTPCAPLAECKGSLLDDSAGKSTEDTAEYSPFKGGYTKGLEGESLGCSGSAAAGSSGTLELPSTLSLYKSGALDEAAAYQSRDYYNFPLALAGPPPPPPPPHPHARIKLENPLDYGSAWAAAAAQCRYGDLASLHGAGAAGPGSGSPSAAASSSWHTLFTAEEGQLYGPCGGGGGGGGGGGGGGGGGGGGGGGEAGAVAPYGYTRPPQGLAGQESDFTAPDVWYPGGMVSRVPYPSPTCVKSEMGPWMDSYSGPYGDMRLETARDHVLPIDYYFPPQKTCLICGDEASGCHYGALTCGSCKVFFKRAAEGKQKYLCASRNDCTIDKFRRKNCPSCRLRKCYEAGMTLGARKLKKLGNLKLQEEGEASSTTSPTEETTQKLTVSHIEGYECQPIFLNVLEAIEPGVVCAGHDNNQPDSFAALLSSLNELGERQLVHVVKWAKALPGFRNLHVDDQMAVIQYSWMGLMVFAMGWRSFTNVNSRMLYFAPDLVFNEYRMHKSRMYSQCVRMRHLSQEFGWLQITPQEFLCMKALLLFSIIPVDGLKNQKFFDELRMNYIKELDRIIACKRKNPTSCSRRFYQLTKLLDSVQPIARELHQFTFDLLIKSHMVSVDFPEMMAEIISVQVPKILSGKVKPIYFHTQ
Estrogen receptor beta (Homo sapiens), sequence (Q92731 whole entry, looked up): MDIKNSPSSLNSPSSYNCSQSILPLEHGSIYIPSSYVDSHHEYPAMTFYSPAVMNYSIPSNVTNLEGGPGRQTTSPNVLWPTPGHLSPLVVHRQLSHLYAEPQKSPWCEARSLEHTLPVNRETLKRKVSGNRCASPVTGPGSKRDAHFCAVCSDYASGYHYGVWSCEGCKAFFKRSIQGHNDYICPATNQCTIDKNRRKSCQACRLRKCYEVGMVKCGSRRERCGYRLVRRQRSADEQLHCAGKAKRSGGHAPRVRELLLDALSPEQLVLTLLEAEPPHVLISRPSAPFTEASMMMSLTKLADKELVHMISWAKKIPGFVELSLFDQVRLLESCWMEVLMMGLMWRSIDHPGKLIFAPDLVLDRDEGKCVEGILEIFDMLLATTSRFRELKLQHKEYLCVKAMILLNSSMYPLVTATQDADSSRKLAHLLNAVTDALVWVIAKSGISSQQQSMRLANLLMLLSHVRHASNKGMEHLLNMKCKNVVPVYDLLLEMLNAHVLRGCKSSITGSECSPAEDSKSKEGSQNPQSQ

In the case of `COc1ccc(O)cc1`, the molecule was called inactive in [1], in experiment [3] and in [7]. In addition, the Potency in experiment [2] is 21.7 µM (active). Also, the Potency entry in experiment [4], in experiment [5], in experiment [6], in experiment [8] and in experiment [9] was “inactive” throughout.

For `CC(C)(C)NCC(O)c1ccc(O)c(CO)c1` (centres undefined), the outcome in experiment [1] and in experiment [3] was inactive. The Potency result in experiment [2], in experiment [4], in [5], in experiment [6], in [8] and in [10] was “inactive” in each case. The Potency in [9] was 15.8 nM (active) and 37.6 nM (active).

As for `O=C(O)CCCCC1CCSS1` (centres undefined), the molecule was classed as inactive in [1] and in experiment [3]. Moreover, the Potency entry in [2], in [4], in [5], in [6], in experiment [8] and in experiment [10] was “inactive” throughout. The Potency entry in [9] was “inactive”.

As to `Nc1cccc(N)c1`, the result in [1] and in experiment [3] was inactive. The Potency entry in [2], in [4], in experiment [5], in experiment [6] and in experiment [8] was “inactive” in each case.

On to `Cc1cnc(NC(=O)C2=C(O)c3ccccc3S(=O)(=O)N2C)s1`, for which the result in experiment [1] and in experiment [3] was inactive. In addition, the Potency entry in experiment [2], in experiment [4], in [5], in experiment [6] and in experiment [8] was “inactive” each time.

For `COC1=CC(=O)C[C@@H](C)[C@]12Oc1c(Cl)c(OC)cc(OC)c1C2=O`, the result in experiment [1] and in experiment [3] was inactive. Besides, the Potency in experiment [2] was 4.29 µM (active) and 13.7 µM (active). Besides, the Potency entry in experiment [4], in experiment [5], in [6], in experiment [8], in [10] and in [9] was “inactive” each time.

Regarding `COc1ccc(C(=O)c2ccccc2)c(O)c1`, the molecule was called inactive in experiment [1], in experiment [3] and in experiment [7]. For the same molecule, the Potency entry in experiment [2], in [4], in experiment [5], in [6], in [8] and in experiment [9] was “inactive” throughout.

With `COCC(C)N` (centres undefined), the molecule was classed as inactive in experiment [1], in experiment [3] and in experiment [7]. Also, the Potency result in experiment [2], in experiment [4], in experiment [5], in experiment [6], in experiment [8] and in [10] was “inactive” in each case. Further, the Potency result in experiment [9] was “inactive”.

For `COc1cc2c(c(OC)c1OC)-c1ccc(OC)c(=O)cc1[C@@H](NC(C)=O)CC2`, the result in experiment [1], in experiment [3] and in experiment [7] was inactive. Moreover, the Potency in experiment [2] is 1.7 nM (active) and 2.4 nM (active); in experiment [6], 27 µM (active) and inactive. Moreover, the Potency result in [4], in experiment [5] and in [8] was “inactive” in each case.

For the molecule `COc1cc(O)c(C(=O)c2ccccc2)cc1S(=O)(=O)O`, the molecule was classed as inactive in experiment [1], in [3] and in experiment [7]. Also, the Potency result in experiment [2], in experiment [4], in experiment [5], in experiment [6], in [8] and in experiment [10] was “inactive” throughout. Also, the Potency entry in experiment [9] was “inactive”.

With `CC1(C)O[C@@H]2[C@@H](CO[C@@]3(COS(N)(=O)=O)OC(C)(C)O[C@@H]23)O1`, the outcome in [1] and in experiment [3] was inactive. Also, the Potency result in experiment [2], in [4], in experiment [5], in experiment [6], in experiment [8] and in experiment [9] was “inactive” throughout.

For `CCCCOCCOCCSC#N`, the molecule was classed as inactive in [1] and in experiment [3]. Further, the Potency entry in experiment [2], in [4], in experiment [5], in experiment [6], in [8] and in experiment [9] was “inactive” throughout.

Take `CN/C(=C\[N+](=O)[O-])NCCSCc1ccc(CN(C)C)o1`: the molecule was classed as inactive in [1] and in experiment [3]. Moreover, the Potency entry in experiment [2], in [4], in experiment [5], in experiment [6], in [8] and in experiment [9] was “inactive” throughout.

On to `O=c1cc[nH]c(=O)[nH]1`, for which the call in experiment [1] and in experiment [3] was inactive. Further, the Potency result in [2], in experiment [4], in experiment [5], in experiment [6], in [8] and in experiment [9] was “inactive” each time.

Take `C[C@]12CC[C@@H]3c4ccc(O)cc4C[C@@H](CCCCCCCCCS(=O)CCCC(F)(F)C(F)(F)F)[C@H]3[C@@H]1CC[C@@H]2O` (some centres undefined): the outcome in experiment [1], in experiment [3] and in experiment [7] was inactive. Besides, the Potency entry in experiment [2], in [5] and in experiment [9] was “inactive” throughout. The Potency in [6] was 9.68 µM (active) and 14.3 µM (active) and 8.41 µM (active).

For the molecule `CCCCOC(=O)CCCCCCCCC(=O)OCCCC`, the outcome in experiment [1] and in experiment [3] was inactive. Moreover, the Potency result in experiment [2], in experiment [4], in experiment [5], in [6], in experiment [8] and in experiment [9] was “inactive” each time.

For `CCCCNC(=O)NS(=O)(=O)c1ccc(N)cc1`, the molecule was classed as inactive in experiment [1] and in experiment [3]. The Potency entry in experiment [2], in experiment [4], in [5], in [6], in [8] and in experiment [9] was “inactive” in each case.

Regarding `OCCCc1ccccc1`, the molecule was classed as inactive in experiment [1] and in experiment [3]. The Potency entry in [2], in experiment [4], in experiment [5], in [6], in experiment [8] and in [9] was “inactive” each time.

`CN(C)C=O`: the outcome in experiment [1] and in experiment [3] was inactive. Besides, the Potency result in experiment [2], in [4], in [5], in experiment [6], in [8] and in [9] was “inactive” each time.

As for `C=CC(=O)NC(C)(C)CS(=O)(=O)O`, the result in experiment [1] and in [3] was inactive. Moreover, the Potency result in experiment [2], in experiment [4], in experiment [5], in experiment [6], in experiment [8] and in [9] was “inactive” in each case.

Consider `CCN1CCCC1=O`, for which the call in experiment [1] and in experiment [3] was inactive. Further, the Potency entry in [2], in experiment [4], in experiment [5], in [6], in experiment [8] and in experiment [9] was “inactive” each time.

For the origin of these results see PubChem BioAssay (Tox21).
